# From the supplement of paper PMC4723716
# ± gives the uncertainty stated by the source. In all, about 9,900 compounds were measured (“viability index relative to DMSO control”: median about 1, lowest 2% from about 0.85 on). The sample holds the lowest values, similar compounds and a random draw of the others, so the mix is not that of the screen.
# Tested on: Plasmodium falciparum NF54 stage V gametocytes
# Test: viability index relative to DMSO control (fraction); higher = less gametocyte killing
# Settings: 2.5 µM, incubation time: 72 h
# Procedure, shortened: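 P. falciparum NF54 stage V gametocytes in serum-free screening medium (0.75% gametocytemia, 1.25% hematocrit, 10 µl) were incubated with compound at 2.5 µM in 1,536-well plates for 72 hr at 37°C under low oxygen. Then 3 µl of 2.5 µM MitoTracker Red CMXRos plus 0.13% saponin was added for one to two hours. One field per well was imaged, 20–70 µm2 red particles were counted, and the viability index was the count divided by the plate mean of DMSO wells.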
# [1] = library set: Broad Institute DOS
# [2] = library set: Broad Institute Blood Stage
Compound,viability index [1],viability index [2]
CCS(=O)(=O)Nc1ccc2c(c1)C(=O)N(C)[C@@H]1CC[C@H](CC(=O)N[C@@H]3CCN(Cc4ccccc4)C3)O[C@@H]1CO2,1.05 ± 0.04,–
C[C@@H]1CN([C@@H](C)CO)C(=O)c2cccc(NC(=O)C3CC3)c2O[C@@H]1CN(C)C(=O)Nc1ccc(C(F)(F)F)cc1,–,0.594 ± 0.06
O=C(CN1CCOCC1)N1[C@H](CO)[C@H]2c3ccccc3NC[C@H]21,1 ± 0.088,–
O=S(=O)(c1ccccc1)N1CCCCN2[C@H](CO)[C@@H](c3ccc(C#CC4CCCC4)cc3)[C@H]2C1,1.03 ± 0.056,–
O=C(c1ccccc1)N1CC(=O)N2[C@H](CO)[C@@H](c3ccc(-c4ccccc4)cc3)[C@H]2C1,1.018 ± 0.0095,–
Cc1ccc(-c2ccccc2[C@H]2[C@@H](C#N)N(c3ncc(-c4ccccc4)s3)[C@H]2CO)cc1,0.985 ± 0.14,–
O=C(c1cccc(F)c1)N1CC(=O)N2[C@H](CO)[C@H](c3ccc(-c4cccnc4)cc3)[C@H]2C1,–,0.771 ± 0.058
C[C@@H]1CN([C@H](C)CO)C(=O)c2ccccc2-c2ccccc2CO[C@@H]1CN(C)C(=O)Nc1cccc(Cl)c1Cl,0.894 ± 0.05,–
COc1ccc(S(=O)(=O)N(C)C[C@@H]2Oc3c(NC(=O)c4nc5ccccc5s4)cccc3C(=O)N([C@H](C)CO)C[C@@H]2C)cc1,0.951 ± 0.047,–
COC(=O)C[C@H]1CC[C@H]2[C@@H](COc3ccc(NS(=O)(=O)c4ccc(C)cc4)cc3C(=O)N2C)O1,1.114 ± 0.0014,–
C[C@@H]1CN([C@H](C)CO)C(=O)c2cc(NS(=O)(=O)c3cn(C)cn3)ccc2O[C@@H](C)CCCCO[C@@H]1CN(C)Cc1ccc2c(c1)OCO2,1.15 ± 0.07,–
OC[C@H]1[C@@H](c2ccc(-c3ccc(F)cc3)cc2)[C@@H]2CN(CCC(F)(F)F)CCCCN12,–,0.959 ± 0.057
C[C@@H]1CN([C@@H](C)CO)C(=O)c2cccc(NC(=O)Nc3ccccc3)c2O[C@@H]1CN(C)C(=O)Nc1ccccc1,–,0.703 ± 0.052
O=C(C[C@H]1CC[C@H](NS(=O)(=O)c2ccc(F)cc2)[C@@H](CO)O1)N1CCN(c2ccccc2)CC1,1.09 ± 0.13,–
COc1cccc(S(=O)(=O)N(C)C[C@@H]2OCc3ccccc3-c3c(n(C)c4ccccc34)C(=O)N([C@@H](C)CO)C[C@H]2C)c1,0.977 ± 0.016,–
COc1ccc2c3c([C@@H](CO)N(C[C@]33CN(C3)C(=O)CC3CC3)C(=O)C3CCCC3)n(C)c2c1,0.932 ± 0.021,–
COCC(=O)Nc1ccc2c(c1)C(=O)N(C)[C@@H]1CC[C@H](CC(=O)N3CCc4ccccc4C3)O[C@@H]1CO2,1.0023 ± 0.00098,–
O=C(c1ccc(F)cc1)N1CC(=O)N2[C@H](C1)[C@@H](c1ccc(-c3cccnc3)cc1)[C@@H]2CO,–,0.733 ± 0.11
CC(=O)N1CC2(C1)[C@@H](c1ccc(-c3ccc(F)cc3)cc1)[C@@H](CO)N2CC1CC1,1.08 ± 0.023,–
CC(C)NC[C@@H]1[C@H](c2ccc(C3=CCCCC3)cc2)[C@H](CO)N1S(C)(=O)=O,0.996 ± 0.022,–
NCC[C@H]1CC[C@@H](NC(=O)Cc2ccncc2)[C@H](CO)O1,1.091 ± 0.0072,–
CN1CCN(C(=O)c2cc3c(c(-c4cccc(C5=CCCC5)c4)n2)[C@@H](CCO)N([S@](=O)C(C)(C)C)C3)CC1,0.991 ± 0.024,–
COc1cccc(S(=O)(=O)N2CCCCN3[C@H](CO)[C@H](c4ccc(C#CCC(C)C)cc4)[C@H]3C2)c1,0.6428 ± 0.0032,–
C[C@H](CO)N1C[C@H](C)[C@H](CN(C)S(=O)(=O)c2ccc(F)cc2)OCc2ccccc2-c2c(n(C)c3ccccc23)C1=O,–,0.942 ± 0.045

Compound,viability index [1],viability index [2]
Cc1noc(C)c1S(=O)(=O)N(C)C[C@@H]1Oc2c(NC(=O)c3ccc(-c4nccs4)cc3)cccc2C(=O)N([C@H](C)CO)C[C@@H]1C,0.978 ± 0.068,–
C[C@H](CO)N1C[C@H](C)[C@H](CN(C)C(=O)NC2CCCCC2)Oc2ncc(-c3cccc(F)c3)cc2C1=O,1.01 ± 0.084,–
OC[C@@H]1[C@H](c2ccc(-c3ccc(F)cc3)cc2)[C@@H](CNC2CCCC2)N1CCC(F)(F)F,0.557 ± 0.096,–
COc1ccc(NC(=O)N(C)C[C@@H]2Oc3c(NC(=O)CCCCCC(=O)Nc4ccccc4N)cccc3C(=O)N([C@@H](C)CO)C[C@@H]2C)cc1,0.943 ± 0.058,–
C[C@@H]1CCCCO[C@H](CN(C)C(=O)NC2CCCCC2)[C@@H](C)CN([C@H](C)CO)C(=O)c2cc(N(C)C)ccc2O1,1.14 ± 0.11,–
CCCC#Cc1cnc2c(c1)C(=O)N([C@@H](C)CO)C[C@@H](C)[C@@H](CN(C)C(=O)Nc1cc(F)ccc1F)O2,1.02 ± 0.012,–
COc1ccccc1S(=O)(=O)N(C)C[C@@H]1Oc2cc(/C=C/c3ccccc3)ccc2S(=O)(=O)N([C@H](C)CO)C[C@H]1C,–,0.808 ± 0.032
C[C@@H]1CN([C@@H](C)CO)S(=O)(=O)c2ccc(C#Cc3cccc(F)c3)cc2O[C@H]1CN(C)S(=O)(=O)c1cn(C)cn1,0.9366 ± 0.0027,–
COc1ccc(-c2ccc([C@@H]3[C@@H]4CN(S(=O)(=O)c5ccccc5C)C[C@H]3N4)cc2)cc1,0.713 ± 0.11,–
C[C@H](CO)N1C[C@H](C)[C@H](CN(C)Cc2ccc(C(=O)Nc3ccccc3N)cc2)OCc2cnnn2CCCC1=O,0.953 ± 0.042,–
OC[C@@H]1[C@H](c2ccc(-c3cccnc3)cc2)[C@H]2CN(Cc3ccccn3)CCCCN12,0.979 ± 0.024,–
Cc1noc(C)c1S(=O)(=O)N(C)C[C@H]1OCc2ccccc2-c2c(n(C)c3ccccc23)C(=O)N([C@H](C)CO)C[C@H]1C,0.948 ± 0.025,–
C[C@@H]1CN([C@H](C)CO)C(=O)c2cccc(NC(=O)c3ccc(-c4nccs4)cc3)c2O[C@H]1CN(C)C(=O)Nc1ccc(C(F)(F)F)cc1,0.97 ± 0.025,–
COc1ccc(NC(=O)N(C)C[C@@H]2Oc3c(NC(=O)CCCCCC(=O)Nc4ccccc4N)cccc3C(=O)N([C@@H](C)CO)C[C@H]2C)cc1,1.07 ± 0.091,–
CO[C@@H]1CN(C)C(=O)c2cc(NC(=O)Nc3cc(F)ccc3F)ccc2OC[C@H](C)NC[C@H]1C,1.022 ± 0.01,–
C[C@H]1CN([C@@H](C)CO)C(=O)c2c(c3ccccc3n2C)-c2ccccc2CO[C@H]1CN(C)S(=O)(=O)c1ccc(F)cc1,–,0.929 ± 0.041
COc1ccc2c3c([C@@H](CO)NC[C@]33CCN(Cc4ccncc4)CC3)n(C)c2c1,1.01 ± 0.045,–
COCC#Cc1ccc([C@H]2[C@H]3CN(C(=O)C4CCCCC4)CC(=O)N3[C@H]2CO)cc1,1.01 ± 0.034,–
C[C@H]1CN([C@@H](C)CO)C(=O)c2c(c3ccccc3n2C)-c2ccccc2CO[C@H]1CN(C)S(=O)(=O)c1ccc(C(F)(F)F)cc1,–,0.705 ± 0.04
CC(C)C[C@H]1COCc2cn(nn2)CC[C@@H](Cc2ccc(Cl)cc2)C(=O)N1,0.955 ± 0.036,–
COc1ccc2c3c([nH]c2c1)[C@@H](CO)N(C[C@]31CCN(CC2CCCCC2)CC1)C(=O)CN(C)C,–,0.807 ± 0.026
C[C@@H]1CN([C@H](C)CO)C(=O)c2cc(C#Cc3ccccc3)cnc2O[C@@H]1CN(C)C(=O)c1ccccc1,0.966 ± 0.057,–
COc1ccc(NC(=O)N2CCCCN3[C@H](C2)[C@@H](c2ccc(-c4ccccc4F)cc2)[C@@H]3CO)cc1,0.981 ± 0.042,–
O=C(c1ccccc1F)N1CC(=O)N2[C@H](C1)[C@@H](c1ccc(-c3cccnc3)cc1)[C@@H]2CO,–,0.866 ± 0.049

Compound,viability index [1],viability index [2]
COc1ccc(-c2ccc([C@H]3[C@H]4CNC[C@@H]3N4S(=O)(=O)c3cn(C)cn3)cc2)cc1,1.0563 ± 0.00097,–
COc1ccc(S(=O)(=O)N(C)C[C@@H]2OCCCC[C@H](C)Oc3ccc(NC(=O)Cc4ccccc4)cc3C(=O)N([C@@H](C)CO)C[C@H]2C)cc1,0.911 ± 0.17,–
C[C@@H]1CCCCO[C@H](CN(C)Cc2ccc(C(=O)O)cc2)[C@@H](C)CN([C@@H](C)CO)C(=O)c2cc(N(C)C)ccc2O1,1.07 ± 0.11,–
C[C@@H]1CN([C@H](C)CO)C(=O)Cc2cc(NC(=O)CCN3CCOCC3)ccc2O[C@@H]1CN(C)Cc1ccc(C(=O)O)cc1,1 ± 0.17,–
CCc1nc(N2[C@H](CO)[C@H](c3ccccc3-c3ccc(F)cc3)[C@@H]2C#N)sc1C,1.03 ± 0.12,–
C[C@H](CO)N1C[C@H](C)[C@@H](CN(C)Cc2cccc(C(=O)Nc3ccccc3N)c2)OCc2ccccc2-c2c(n(C)c3ccccc23)C1=O,0.887 ± 0.053,–
C[C@@H]1CN([C@H](C)CO)C(=O)c2ccccc2-c2ccccc2CO[C@@H]1CN(C)Cc1ccc(Oc2ccccc2)cc1,1.028 ± 0.0055,–
COCC(=O)N1CC[C@@]2(CC1)CN(Cc1ccccc1Cl)[C@H](CO)c1[nH]c3cc(OC)ccc3c21,1.023 ± 0.0089,–
CN(C[C@H]1[C@@H](c2ccc(C3=CCCC3)cc2)[C@@H](CO)N1CCC(F)(F)F)S(C)(=O)=O,1.02 ± 0.046,–
COc1ccc2c3c([C@H](CO)N(C[C@]33CN(C3)C(=O)CC3CC3)C(=O)C3CCCC3)n(C)c2c1,0.897 ± 0.036,–
C[C@H](CO)N1C[C@H](C)[C@@H](CN(C)C(=O)Nc2ccc3c(c2)OCO3)Oc2ccc(NC(=O)Nc3ccc(C(F)(F)F)cc3)cc2CC1=O,–,0.755 ± 0.061
COc1cccc(S(=O)(=O)N(C)C[C@H]2OCc3ccccc3-c3c(n(C)c4ccccc34)C(=O)N([C@@H](C)CO)C[C@@H]2C)c1,0.956 ± 0.013,–
C/C=C/c1ccc([C@H]2[C@@H](CO)N3C(=O)CN(S(=O)(=O)c4ccccc4)C[C@H]23)cc1,0.975 ± 0.12,–
COc1ccc(CN(C)C[C@@H]2OCc3cnnn3CCCC(=O)N([C@@H](C)CO)C[C@@H]2C)cc1,1.012 ± 0.0093,–
CO[C@@H]1CN(C)C(=O)c2ccc(NC(=O)C3CC3)cc2OC[C@@H](C)N(C(C)=O)C[C@@H]1C,1.02 ± 0.042,–
COc1ccc2c3c([C@@H](CO)NC[C@]33CCN(Cc4ccc(cc4)-c4ccccn4)CC3)n(C)c2c1,–,0.946 ± 0.052
C[C@H]1CN([C@@H](C)CO)C(=O)c2cc(C#Cc3ccccc3)cnc2O[C@H]1CN(C)C(=O)c1ccccc1,0.572 ± 0.14,–
O=C(Nc1cccc(F)c1)N1CCCCN2[C@H](CO)[C@@H](c3ccc(C#Cc4cccnc4)cc3)[C@@H]2C1,1.07 ± 0.078,–
C[C@@H]1CCCCO[C@@H](CN(C)C(=O)CCC(F)(F)F)[C@H](C)CN([C@@H](C)CO)C(=O)c2cc(NC(=O)C3CCCCC3)ccc2O1,1.13 ± 0.072,–
CC(C)CC#Cc1ccc([C@H]2[C@H]3CN(C(=O)Nc4ccccc4)CCCCN3[C@H]2CO)cc1,0.99 ± 0.061,–
N#C[C@H]1[C@H](c2ccccc2C2=CCCCC2)[C@@H](CO)N1S(=O)(=O)c1ccccc1,0.757 ± 0.1,–
CCC(=O)N1C[C@]2(CCN(CC2)C(=O)Nc2ccccc2F)c2c([nH]c3cc(OC)ccc23)[C@@H]1CO,0.642 ± 0.081,–
